Inconclusive results are not listed. Activity calls are given as the source filed them. The call rests on the fitted dose curve; in most records, active means well fitted curve in the direction sought with a large enough effect; inconclusive means small, poorly fitted or top-dose-only effect, or another doubt; inactive means no such curve, though single readings can be large; an effect the other way counts as inactive or inconclusive.
How the values were obtained:
[1] = Primary qHTS for inhibitors of nuclear receptor binding SET domain protein 2 (NSD2) in an RCH-ACV wild type WT cells (2C) (AID 1645877); further: nearly all actives have a fitted effect of over 70% in size; further: potency means the concentration at half of the fitted maximal effect; on activity change, negative = cell killing: on the % scale 0 is the no-effect control and ±100 the full control effect
[2] = target: Glutathione peroxidase 1 (Homo sapiens) (UniProt P07203); assay: Primary qHTS Assay for Inhibitors of Recombinant Selenoprotein Glutathione Peroxidase 1 (GPX1) (AID 1845191); further: nearly all actives have a fitted effect of over 65% in size; on activity, negative = inhibition: on the % scale 0 is the no-effect control and ±100 the full control effect
Procedure, shortened: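 Recombinant GPX1 (10 nM final) was preincubated with compound for 30 min at room temperature, then reacted with 1 mM GSH, 0.5 mM CHP, 0.5 mM NADPH and 100 nM glutathione reductase; NADPH fluorescence (340/450 nm) was read at 0 and 15 min.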

[3] = target: Phospholipid hydroperoxide glutathione peroxidase GPX4 (Homo sapiens) (UniProt P36969); assay: Primary qHTS Assay for Inhibitors of Recombinant Selenoprotein Glutathione Peroxidase 4 (GPX4) (AID 1845192); further: nearly all actives have a fitted effect of over 65% in size; on activity change, negative = inhibition: series mostly up to about 50 µM; on the % scale 0 is the no-effect control and ±100 the full control effect
Procedure, shortened: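 GR-coupled readout: 100 nM GR, 1 mM GSH, 0.5 mM NADPH; NADPH fluorescence (ex 340/em 450 nm) read at t=0 and after 15 min RT. GPX4 200 nM, preincubated 30 min with compound; substrate 0.5 mM CHP.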

[4] = target: Luciferin 4-monooxygenase (Photinus pyralis) (UniProt P08659); assay: Primary firefly luciferase (FLuc) qHTS assay for identification of artifact compounds. (AID 1845220); further: nearly all actives have a fitted effect of over 60% in size;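 on activity change, negative = inhibition: series mostly up to about 54 µM; plate controls were DMSO vehicle for no effect and no enzyme for full effect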
Procedure, shortened: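 Reaction readout was CCD-imaged luminescence, taken 5 min after adding 10 nM purified firefly enzyme to compound-treated wells holding 10 uM luciferin and ATP in pH 7.6 buffer.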

[5] = Primary fluorescence-based thiol-reactive (MSTI) qHTS assay for identification of artifact compounds. (AID 1845221); further: nearly all actives have a fitted effect of over 65% in size; further: potency means the concentration at half of the fitted maximal effect;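 on activity change, negative = thiol reactive: series mostly up to about 54 µM; thiol-reactive compounds lower the probe fluorescence signal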
Procedure, shortened: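 In PBS pH 7.4 with 2% DMSO, each compound met 4 uM MSTI for one hour at ambient temperature, shielded from light, before fluorescence detection.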

[6] = system: Nanoluciferase (engineered Oplophorus gracilirostris luciferase); assay: Primary Nanoluciferase (NLuc) qHTS assay for identification of artifact compounds. (AID 1845222);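 further: NLuc secreted into diluted conditioned medium of S16 cells; series mostly up to about 54 µM; 0% = DMSO and -100% = no enzyme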
Procedure, shortened: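 Concentration-response data were obtained by luminescence after 5 min with Nano-Glo substrate at 1:100. The enzyme was diluted S16 NLuc-expressing cell medium, preincubated with compound for 15 min at RT. Curves were fitted with a 4-parameter Hill model.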

[7] = Primary redox qHTS assay for identification of artifact compounds. (AID 1845223);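 further: 0% = DMSO and 100% = reference compound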
Procedure, shortened: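 Amplex Red (25 uM) and HRP (250 mU/mL) in HBSS, with compounds for 15 min, then 250 uM DTT for 30 min, room temperature, dark. Fluorescence 525/598 nm read; normalized to DMSO and 10 uM DA3003; Hill fit.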

Sequence of Phospholipid hydroperoxide glutathione peroxidase GPX4 (Homo sapiens) (P36969 whole entry, looked up): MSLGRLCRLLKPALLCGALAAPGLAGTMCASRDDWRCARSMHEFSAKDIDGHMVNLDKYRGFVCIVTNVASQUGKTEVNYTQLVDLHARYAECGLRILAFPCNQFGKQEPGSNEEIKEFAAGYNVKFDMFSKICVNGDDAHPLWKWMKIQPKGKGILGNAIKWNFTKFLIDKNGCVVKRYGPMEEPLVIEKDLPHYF
Sequence of Glutathione peroxidase 1 (Homo sapiens) (P07203 whole entry, looked up): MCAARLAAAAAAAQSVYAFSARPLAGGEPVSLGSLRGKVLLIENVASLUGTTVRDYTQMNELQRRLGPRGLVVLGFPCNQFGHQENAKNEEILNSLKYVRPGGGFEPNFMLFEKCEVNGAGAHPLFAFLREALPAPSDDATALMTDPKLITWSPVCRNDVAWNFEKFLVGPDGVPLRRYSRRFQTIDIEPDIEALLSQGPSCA

C[C@@H]1O[C@@H](O[C@H]2[C@H](O[C@H]3CC[C@@]4(C)C(CC[C@]5(C)C4C=C[C@]46OC[C@@]7(CCC(C)(C)C[C@H]74)[C@@H](O)C[C@]65C)[C@]3(C)CO)O[C@H](CO)[C@@H](O)[C@@H]2O[C@@H]2O[C@H](CO)[C@@H](O[C@@H]3O[C@@H](C)[C@H](O)[C@@H](O)[C@H]3O)[C@H](O)[C@H]2O)[C@H](O)[C@H](O)[C@H]1O (stereo partly drawn)
inactive: Potency [2] | Potency [3] | activity change, negative = inhibition [4] -4.04% [at 11.6 µM] | activity change, negative = thiol reactive [5] 81.1% [at 11.5 µM] | activity, negative = inhibition [6] -2% [at 11.6 µM] | redox activity (% of DA3003) [7] 9.95% [at 11.5 µM]
active: Potency [1] 3.88 µM

Cc1cc(OCc2nnc(SC3CCCC3)n2-c2cccnc2)ccc1-c1ccc(S(C)(=O)=O)cc1
inactive: Potency [2] | Potency [3] | Potency [4] | Potency [5] | Potency [6] | Potency [7]
active: Potency [1] 1.45 µM

CNC12CC3C[C@@](C)(C1)C[C@](C)(C3)C2
inactive: Potency [1] | Potency [2] | Potency [3] | Potency [4] | Potency [5] | Potency [6] | Potency [7]

CC1OC2OC(=O)C3(C)CC4=C(CO)C5=C(CC(=O)C4(C)C(C1=O)C23)C(C)(C)OC(=O)C5 (stereo not drawn)
inactive: Potency [1] | Potency [2] | Potency [3] | Potency [4] | Potency [5] | Potency [6] | Potency [7]

C=CC(=O)Nc1cccc(Nc2nc(Nc3ccc(N4CCN(C(C)=O)CC4)cc3OC)ncc2C(F)(F)F)c1
inactive: Potency [2] | Potency [3] | Potency [4] | Potency [6]
active: Potency [1] 2.9 µM | Potency [5] 2.99 µM

C#CCN(Cc1cc2c(=O)n(C)c(CN3CCN(C)CC3)nc2cc1Cl)c1ccc(C(=O)NCc2cccnc2)cc1
inactive: Potency [1] | Potency [2] | Potency [3] | Potency [4] | Potency [5] | Potency [6]

COc1cc(N2CCOCC2)ccc1Nc1ncc(Cl)c(Nc2ccccc2NS(C)(=O)=O)n1
inactive: Potency [2] | Potency [3] | Potency [4] | Potency [6]
active: Potency [1] 1.83 µM | Potency [5] 1.34 µM

C[C@@H]1O[C@@H](O[C@H]2[C@H](OC(=O)[C@]34CCC(C)(C)C[C@H]3C3=CCC5[C@@]6(C)C[C@H](O)[C@H](O[C@@H]7O[C@H](CO)[C@@H](O)[C@H](O)[C@H]7O)[C@@](C)(CO)C6[C@H](O)C[C@@]5(C)[C@]3(C)CC4)OC[C@H](O)[C@@H]2O)[C@H](O)[C@H](O)[C@H]1O[C@@H]1OC[C@@H](O)[C@H](O[C@@H]2OC[C@](O)(CO)[C@H]2O)[C@H]1O (stereo partly drawn)
inactive: activity change, negative = cell killing [1] -13.7% [at 9.23 µM] | outcome [2] inactive [at 9.52 µM] | outcome [3] inactive [at 9.73 µM] | activity change, negative = inhibition [4] 1.22% [at 11.6 µM] | activity change, negative = thiol reactive [5] 350% [at 11.5 µM] | activity, negative = inhibition [6] 0% [at 11.6 µM] | redox activity (% of DA3003) [7] 8.55% [at 11.5 µM]

C[C@@H]1O[C@@H](O[C@H]2[C@@H]3C=CO[C@@H](O[C@@H]4O[C@H](CO)[C@@H](O)[C@H](O)[C@H]4O)[C@@H]3[C@@]3(CO)O[C@@H]23)[C@H](OC(=O)/C=C/c2ccccc2)[C@H](O)[C@H]1O
inactive: Potency [1] | Potency [2] | Potency [3] | Potency [4] | Potency [6]
active: Potency [5] 7.93 µM

Cc1c(NC(=O)c2cc(C(N)=O)nc3cc(F)ccc23)c(C(F)(F)F)nn1Cc1ccc(C#N)cc1
inactive: Potency [1] | Potency [2] | Potency [3] | Potency [4] | Potency [5] | Potency [6] | Potency [7]

CN[C@H](C(=O)N[C@H](C(=O)N(C)[C@H](/C=C(\C)C(=O)O)C(C)C)C(C)(C)C)C(C)(C)c1ccccc1
inactive: Potency [1] | Potency [2] | Potency [3] | Potency [4] | Potency [5] | Potency [6]

COc1cc(C)c(C(=O)Oc2cc(C)c(C(=O)Oc3cc(C)c(C(=O)NC(C)C(=O)O)c(O)c3)c(O[C@@H]3O[C@H](CO)[C@@H](O)[C@H](O)[C@H]3OC(C)=O)c2)c(OC)c1 (stereo partly drawn)
inactive: Potency [1] | Potency [2] | Potency [3] | Potency [4] | Potency [5] | Potency [6]

C=C1CCCC2(C)CC3(OC)OC(=O)C(C)=C3CC12 (stereo not drawn)
inactive: Potency [1] | Potency [2] | Potency [3] | Potency [4] | Potency [5] | Potency [6]

C=C1CC[C@@H]2[C@@](C)(CO[C@@H]3O[C@H](CO)C(O)[C@H](O)C3O)[C@H](O)CC[C@@]2(C)[C@@H]1CC/C(C)=C/CO (stereo partly drawn)
inactive: activity change, negative = cell killing [1] -1.61% [at 9.23 µM] | Potency [2] | Potency [3] | activity change, negative = inhibition [4] -1.11% [at 11.6 µM] | activity change, negative = thiol reactive [5] 21.9% [at 11.5 µM] | activity, negative = inhibition [6] 2.18% [at 11.6 µM] | redox activity (% of DA3003) [7] 11.9% [at 11.5 µM]

COC(=O)N1CCC(n2ncc3c(N4CCOCC4)nc(-c4ccc(NC(=O)Nc5ccc(CO)cc5)cc4)nc32)CC1
inactive: Potency [2] | Potency [3] | Potency [4] | Potency [5] | Potency [6]
active: Potency [1] 0.0183 µM

CCOc1cc(C)c(Cl)cc1S(=O)(=O)n1cnc2ccccc21
inactive: Potency [1] | Potency [2] | Potency [3] | Potency [4] | Potency [5] | Potency [6]

CC(=O)O[C@H]1CC(C)(C)CC2[C@@]13[C@H](O)C[C@]1(C)[C@@]2(CCC2[C@@]4(C)CC[C@H](O[C@@H]5OC[C@H](O[C@@H]6O[C@H](CO)[C@@H](O)[C@H](O)[C@H]6O[C@@H]6OC[C@@H](O)[C@H](O)[C@H]6O)[C@H](O)[C@H]5O[C@@H]5O[C@H](CO)[C@@H](O)[C@H](O)[C@H]5O)C(C)(C)C4CC[C@]21C)O[C@@H]3O (stereo partly drawn)
active: Potency [1] 1.09 µM
inactive: Potency [2] | Potency [3] | activity change, negative = inhibition [4] -0.127% [at 11.6 µM] | activity change, negative = thiol reactive [5] 93.4% [at 11.5 µM] | activity, negative = inhibition [6] 2.06% [at 11.6 µM]

O=C(Cc1ccc(-c2ccccc2)cc1)NC1CCC1
inactive: Potency [1] | Potency [2] | Potency [3] | Potency [4] | Potency [5] | Potency [6] | Potency [7]

CC(C)[C@@H]1C(=O)N(S(C)(=O)=O)[C@@H]2CCN(C(=O)/C=C/CN3CCCCC3)[C@H]21
inactive: Potency [1] | Potency [2] | Potency [3] | Potency [4] | Potency [5] | Potency [6] | Potency [7]
